Consider 26 compounds from PubChem BioAssay (EPA / NIEHS).

Active and inactive are the calls of the source. How the source made its calls: active means hit-call score of the fitted dose curve at least 0.9, where 1 is the maximum; inconclusive means response in the unintended direction; inactive means score below 0.9.

The test system of this assay is rat CYP3A1, gene 25642. Kind of assay: NVS_ADME_rCYP3A1: NovaScreen (NVS) CYP450-related Enzyme Activity (ADME) Assay for rat CYP3A1 (AID 2283126). The procedure, abridged: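 Compounds went first at 10 uM duplicate, then to series with 20 uM maximum. Fluorescence from substrate turnover by the recombinant enzyme was measured 0.5 h post-dosing, inhibition scored against acetonitrile vehicle.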
On to `CCCSP(=O)(OCC)Oc1ccc(Br)cc1Cl` (stereo unspecified), for which the AC50 is 9.45 µM (active). As to `O=C(O)c1cc(Oc2ccc(C(F)(F)F)cc2Cl)ccc1[N+](=O)[O-]`, the AC50 is 5.89 µM (active). Consider `CCCOCC(=Nc1ccc(Cl)cc1C(F)(F)F)n1ccnc1`, for which the AC50 is 2.8 µM (active). Same read-out and setting: with `CCOP(=S)(OCC)Oc1ccc2c(C)c(Cl)c(=O)oc2c1` the figure was 1.22 µM (active); with `Cc1cc(C2CC2)nc(Nc2ccccc2)n1`, 10.7 µM (active). For `CC(C1CC1)C(O)(Cn1cncn1)c1ccc(Cl)cc1` (stereo unspecified), the AC50 is 0.384 µM (active).

As for `CCOP(=O)(OCC)Oc1cc(C)nc(C(C)C)n1`, the result was inactive. With `COP(=O)(OC)SCn1c(=O)oc2cc(Cl)cnc21`, the AC50 was 9.11 µM (active). Still for that read-out and setting: with `COc1cccc(C(=O)NN(C(=O)c2cc(C)cc(C)c2)C(C)(C)C)c1C` the figure was 0.331 µM (active); with `C#CCC1=C(C)C(OC(=O)C2C(C=C(C)C)C2(C)C)CC1=O` (stereo unspecified), 7.59 µM (active). Still for that read-out and setting: for `CNc1cnn(-c2cccc(C(F)(F)F)c2)c(=O)c1Cl` the value was 2.91 µM (active); for `C[Si](Cn1cncn1)(c1ccc(F)cc1)c1ccc(F)cc1`, 1.23 µM (active). In the case of `S=C1NCCN1`, the compound was classed as inactive.

For `CCc1cccc(C)c1N(C(=O)CCl)C(C)COC` (stereo unspecified), the AC50 was 6.49 µM (active). For `CSc1nc(NC(C)C)nc(NC(C)C)n1`, the AC50 is 5.92 µM (active). `CC[C@H](C)[C@H]1O[C@]2(C=C[C@@H]1C)C[C@@H]1C[C@@H](C/C=C(\C)[C@@H](O[C@H]3C[C@H](OC)[C@@H](O[C@H]4C[C@H](OC)[C@@H](NC)[C@H](C)O4)[C@H](C)O3)[C@@H](C)/C=C/C=C3\CO[C@@H]4[C@H](O)C(C)=C[C@@H](C(=O)O1)[C@]34O)O2`: the AC50 is 7.04 µM (active).

For `COc1ccc(C(=CC(=O)N2CCOCC2)c2ccc(Cl)cc2)cc1OC`, the AC50 is 3.86 µM (active). `CSC1=N[C@@](C)(c2ccccc2)C(=O)N1Nc1ccccc1`: the AC50 is 2.77 µM (active). Same read-out and setting: with `CCC(=O)Nc1ccc(Cl)c(Cl)c1` the figure was 4.74 µM (active); with `CCOP(=S)(OCC)Oc1ccc([N+](=O)[O-])cc1`, 6.9 µM (active).

Take `CCOC(=O)CC(SP(=O)(OC)OC)C(=O)OCC` (stereo unspecified): the outcome was inactive. Still for that read-out and setting: for `CC(C)=CC1C(C(=O)OCN2C(=O)C3=C(CCCC3)C2=O)C1(C)C` (stereo unspecified) the value was “inactive”. With `CCOP(=O)(NC(C)C)Oc1ccc(SC)c(C)c1` (stereo unspecified), the AC50 is 7.98 µM (active). For the compound `CCOP(=S)(OCC)Oc1cc(C)nc(C(C)C)n1`, the AC50 is 6.82 µM (active). On the same count and under the same terms, with `FC(F)C(F)(F)OCC(Cn1cncn1)c1ccc(Cl)cc1Cl` (stereo unspecified) the figure was 3.65 µM (active); with `CCOP(=O)(SC(C)CC)N1CCSC1=O` (stereo unspecified), 6.64 µM (active).
